Screening results deposited in PubChem by National Center for Advancing Translational Sciences (NCATS).
Shown are actives, neighbours in structure and some others; about 17% of the full set was active somewhere.
ATXN2 expr inh: Primary qHTS for Inhibitors of ATXN expression | HEK-293 ATXN2-luciferase reporter, luminescence, 24 h | Potency, µM (series often up to 57 µM), for the others: at the top dose activity change, negative = inhibition, most hits filed as inhibitors | hit rate 0.72% among 360,000; also: % is scaled to controls: 0 for no effect and ±100 for the full control effect; nearly all actives have a fitted effect of over 55% in size
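ATXN2-luciferase reporter cells (luciferase flanked by upstream and downstream ATXN2 gene portions) were treated 24 h at 37 °C with compounds at up to 57 uM. SteadyGlo luminescence gave expression; GF-AFC fluorescence gave viability.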
S2 tox: Viability Counterscreen for Primary qHTS for Inhibitors of ATXN expression; S2 cells (HEK-293 line with an ATXN2-luciferase reporter) viability, CellTiter-Fluor protease fluorescence, 24 h; Potency, µM (highest dose often 56.7 µM), hits mostly cytotoxic; hit rate 0.49% among 400,000; AID 651635, 2014; also: nearly all actives have a fitted effect of over 40% in size
TDP1 cell noCPT: qHTS for Inhibitors of human tyrosyl-DNA phosphodiesterase 1 (TDP1): qHTS in cells in absence of CPT | DT40 Tdp1-/- hTDP1 cells, no CPT, ATP luminescence, 48 h | Potency, µM (top dose mostly 46.2 µM), for inactives: top-dose activity change, negative = growth inhibition, most hits filed as inhibitors | hit rate 15% among 420,000 | AID 686978, 2013; also: % is scaled to controls: 0 for no effect and ±100 for the full control effect; nearly all actives have a fitted effect of over 55% in size
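Camptothecin absent (DMSO only). Human TDP1-complemented DT40 knockout cells, 400 cells/well, 37 °C for minimum 48 hr; ATP measured via CellTiter-Glo, 30 min dark incubation, luminescence.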
TGFb inhibitor: qHTS for Inhibitors of TGF-b. HepG2 CAGA-GFP TGF-b/SMAD3 reporter, GFP fluorescence, 18 h; TGF-beta stimulated, 500 pg/mL final. Potency, µM (highest dose often 46.1 µM), without a hit: at the top dose activity, negative = inhibition, most hits filed as inhibitors. hit rate 1.2% among 410,000; also: % is scaled to controls: 0 for no effect and ±100 for the full control effect; nearly all actives have a fitted effect of over 65% in size
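Per well, imaged GFP fluorescence of HEPG2 CAGA-GFP cells gives the signal; cells get compound, then TGF-beta (500 pg/mL final), 18 h at 37 degrees C; %Activity versus -TGF-beta and +DMSO controls.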
DT40 TDP1 CPT: qHTS for Inhibitors of human tyrosyl-DNA phosphodiesterase 1 (TDP1): qHTS in cells in presence of CPT | chicken DT40 Tdp1-/-;hTDP1 cells + 20 nM CPT, ATP luminescence, 48 h | Potency, µM (titrated, usually from 46.2 µM), without a hit: at the top dose activity change, negative = growth inhibition, actives largely listed as inhibitors | hit rate 12% among 420,000; also: % is scaled to controls: 0 for no effect and ±100 for the full control effect; nearly all actives have a fitted effect of over 55% in size
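Cell growth measured by CellTiter-Glo luminescence after a minimum 48 h, 37 C compound exposure with 20 nM CPT in Tdp1-knockout DT40 cells stably expressing hTDP1, seeded 400/well; qHTS titration format.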
HepG2 viability: qHTS for Inhibitors of TGF-b: Cytotox Counterscreen | AID 588856, 2011 | hit rate 0.76% among 410,000 | Potency, µM (top dose mostly 46.1 µM), for inactives: top-dose activity change, negative = cytotoxicity, most hits filed as cytotoxic | HepG2 CAGA-GFP viability, ATP luminescence, 18 h
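CellTiter-Glo luminescence gave cytotoxicity after 18 hours at 37 degrees C. The cells were HepG2 CAGA-GFP in 1% FBS DMEM, stimulated with 500 pg/mL TGF-beta after compound addition. %Activity was normalised to no-cell wells (complete cell-killing) and DMSO (no toxicity), and curves were fitted and classified.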
* = called active by the depositor; i = inactive; ? = inconclusive; . = not tested or not shown; [ ] = another dose, or the depositor's remark. Calls follow the shape of the dose curve; as a rule, active = well fitted curve in the direction sought with a large enough effect; inconclusive = small, poorly fitted or top-dose-only effect, or another doubt; inactive = no such curve, though single readings can be large; an effect the other way counts as inactive or inconclusive. Potency is read from the fitted curve at half-maximal effect.

SMILES | ATXN2 expr inh | S2 tox | TDP1 cell noCPT | TGFb inhibitor | DT40 TDP1 CPT | HepG2 viability
CCOc1cc2[nH]c(=O)n(CCCCC(=O)N3CCN(c4ccccc4OC)CC3)c(=O)c2cc1OCC | -2% | i | 9.2µM* | 5% | 13µM* | 3%
CCc1nnc(NC(=O)c2nc(S(C)(=O)=O)ncc2Cl)s1 | ? | ? | 9.2µM* | 2% | 5.8µM* | 17%
O=C1OC(c2ccccc2)(c2ccc3cc(O)ccc3c2)c2ccccc21 (stereo unspecified) | ? | ? | ? | ? | 21µM* | -182%
CSc1ccccc1CNc1nc(NCC2CC2)nc2ccsc12 | ? | 14µM* | 21µM* | 16µM* | 15µM* | 11µM*
COc1ccc(OCC(=O)N2CCC3(CC2)CC(=O)c2ccccc2O3)cc1 | -8% | i | ? | 4% | -24% | 10%
CC1(C)Oc2ccc3ccc(=O)oc3c2/C(=C/NC2CCCCC2)C1=O | -13% | i | ? | -18% | ? | -24%
CCc1ccccc1NC(=O)CN1C(=O)COc2ccc(S(=O)(=O)Nc3ccccc3)cc21 | -5% | i | 26µM* | ? | 18µM* | -27%
CCN(CC(=O)Nc1cccc(S(=O)(=O)N2CCCC2)c1)CC(=O)Nc1ccccc1OC | -23% | i | ? | -12% | -3% | 7%
CCOC(=O)c1oc2ccccc2c1CN1CCCCC1 | -15% | i | -1% | -9% | -12% | -41%
COc1ccccc1CN1CC(C(=O)NCCCCc2ccccn2)CCC1=O (stereo unspecified) | . | i | -21% | 1% | -5% | -3%
CSc1cccc(NC(=O)CN(C)S(=O)(=O)c2ccc(C)cc2)c1 | -13% | i | 16µM* | ? | ? | 1%
Cc1ccc(CN2C(=O)CN(C3CCCCCC3)C(=O)C2c2ccc(F)cc2)cc1 (stereo unspecified) | . | . | 16µM* | -7% | 18µM* | -4%
Cc1cccnc1C(NC(=O)C1CCN(Cc2ccc(Cl)cc2)CC1)c1ccc(F)cc1 (stereo unspecified) | ? | ? | 21µM* | -6% | 26µM* | -21%
CCN1CCOC(=O)C1CC(=O)Nc1ccc(C(C)=O)cc1 (stereo unspecified) | 6% | i | 10µM* | ? | 21µM* | -10%
Cc1ccc(Nc2ncc(C(=O)N3CCN(c4ccc(F)cc4)CC3)c3ccccc23)cc1Cl | -6% | . | ? | ? | ? | -25%
CCOc1ccc2nc(NC(=O)CSc3nc4c(c(=O)n(C)c(=O)n4C)n3C(C)C)sc2c1 | ? | ? | 15µM* | ? | 23µM* | 1%
CCn1c(-c2ccccc2F)nc2cc(C(=O)NC(c3ccccn3)C(F)(F)F)cc(NC(C)=O)c21 (stereo unspecified) | . | i | -13% | . | 7%[9.04 µM] | .
COc1cccc(Cn2c(NCC(C)C)nc3c2c(=O)n(C)c(=O)n3C)c1 | -5% | i | 23µM* | 3% | 29µM* | -19%
[O-]C(=C(C(=S)Nc1cccc2ccccc12)[n+]1ccccc1)c1ccc2c(c1)OCCO2 | -22% | i | ? | 12% | -15% | 4%
CCOC(=O)C1=C(COc2ccc(C)cc2)NC(=O)NC1c1cc(C)ccc1C (stereo unspecified) | -24% | i | 12µM* | ? | 23µM* | 18%
CC(C)(CCC(=S)N1CCOCC1)C1CCCCC1 | 44% | i | ? | 2% | ? | -16%
CCN(C(=O)c1cc2c(=O)[nH]c3ccc(C)cc3c2s1)c1ccccc1C | -25% | ? | 2.9µM* | -1% | 2.6µM* | 10%
CC(=O)Nc1ccc(Nc2nnc(-c3ccc(C)c(S(=O)(=O)NCCO)c3)c3ccccc23)cc1 | -1% | i | 3% | -7% | 5% | -21%
Cc1nc(N2CCCC2)c2c(C(=O)N3CCN(c4cccc(Cl)c4)CC3)c(C)oc2n1 | . | . | ? | ? | ? | -15%
Cc1ccc(CNC(=O)[C@H](C)[C@H]2C[C@]2(C)[C@H](NC(=O)OCc2ccccc2)c2ccccc2)o1 | -20% | i | 16µM* | -16% | ? | -10%
SMILES | ATXN2 expr inh | S2 tox | TDP1 cell noCPT | TGFb inhibitor | DT40 TDP1 CPT | HepG2 viability
COc1ccc(-c2nc3sc(CCNC(=O)Cc4ccc(Cl)cc4)c(C)n3n2)cc1 | . | . | ? | 0% | ? | -9%
O=C(NCCN1CCOCC1)c1cc(S(=O)(=O)Nc2ccccc2F)c(Cl)cc1Cl | -10% | i | 23% | 8% | -6% | 3%
O=C(O)CCC(=O)OCc1c(-c2ccccc2)ncc2ccccc12 | 8% | i | -7% | -1% | 0% | 3%
COc1ccc(NS(=O)(=O)c2cccc(NC(=O)C34CCC(CC3)C4)c2)cc1 | -21% | i | 21µM* | -22% | ? | -11%
CC(=O)c1cccc(NC(=S)NCCc2ccc(Cl)cc2)c1 | -5% | i | 18µM* | -19% | ? | -20%
COc1ccc(CCNC(=O)Cn2cc(S(=O)(=O)Cc3cccc(Cl)c3)c3ccccc32)cc1OC | . | . | 18µM* | ? | ? | 2%
COc1ccc(C(=O)/C=C/Sc2nc3ccccc3o2)cc1 | ? | . | 2.3µM* | 10µM* | 2.6µM* | 18µM*
Cc1ccc(Cn2c(SCC(=O)NCC3CCCO3)nc3c(sc4ccccc43)c2=O)cc1 (stereo unspecified) | -24% | ? | -10% | 14% | -16% | 1%
COCCNC(=O)CSc1nc2cc3c(cc2c(=O)n1Cc1ccco1)OCO3 | . | . | -19% | -16% | -27% | -19%
CCC(O)C1CCN(C(=O)c2cc(COc3ccc4ncccc4c3)on2)CC1 (stereo unspecified) | ? | ? | 3.7µM* | -10% | 4.1µM* | -2%
COc1cc(-c2cc(C(=O)Nc3ccc(S(N)(=O)=O)cc3)c3ccccc3n2)cc(OC)c1OC | -19% | i | 3.7µM* | -3% | 4.1µM* | -17%
